PubChem BioAssay (Tox21)
Results filed as inconclusive are left out. Where a call stands in place of a potency, no number is given. Activity calls are given as the source filed them. Unless noted, calls follow the shape of the full dose curve.

What was measured:
[1] = molecular target: Gonadotropin-releasing hormone receptor (Homo sapiens) (UniProt P30968); assay: Human gonadotropin-releasing hormone receptor (GnRHR) small molecule agonists, calcium flux assay in GnRHR-HEK293 cells (AID 1920063); also: nearly all actives have a fitted effect of over 35% in size
Outline: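 Calcium-dye fluorescence, Ex/Em=480/540, recorded every 1 sec over 3 min after compound addition to GnRHR-HEK293 cells. Cells had been seeded 18 hours earlier and dye-loaded for 1 hour at 37 C. Fifteen concentrations, triplicates.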

[2] = molecular target: KiSS-1 receptor (Homo sapiens) (UniProt Q969F8); assay: Human kisspeptin (KISS1R) small molecule agonists, calcium flux assay in KISS1R-HEK293 cells (AID 1920064; active = well fitted activation curve with a large enough effect in the repeat runs)
Outline: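 Calcium flux read-out: kinetic fluorescence at Ex/Em=480/540, 1 s intervals over 3 min, after pin-tool compound addition to dye-loaded KISS1R-HEK293 cells. Fifteen concentrations, triplicates.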

[3] = G protein-coupled receptor (GPCR) small molecule agonists, calcium flux assay: HEK293 wild type cell line counter screen (AID 1920065)
Outline: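 Agonist mode; 18 h seeding at 37 C, 1 h dye load at 37 C; compounds pinned from DMSO, ATP as positive control; kinetic fluorescence 480/540 nm, 3 min, 1 s reads; 15 concentrations, triplicate.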

[4] = p53 small molecule agonists, cell-based qHTS assay with human liver microsomes (AID 1963577);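 also: p53 response element beta-lactamase reporter cells with liver microsomes plus NADPH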
Outline: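 With metabolic activation: human liver microsomes (0.5 mg/mL final) plus NADPH (0.5 mg/mL final) added alongside compounds to p53RE-bla cells; 16 h 37 C exposure; beta-lactamase read by LiveBLAzer fluorescence.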

[5] = p53 small molecule agonists, cell-based qHTS assay with human liver microsomes: qHTS cell viability counter screen (AID 1963579); also: nearly all actives have a fitted effect of over 45% in size; also: potency is read from the fitted curve at half-maximal effect
Outline: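 Metabolic activation used human liver microsomes and NADPH, both 0.5 mg/mL final, over 16 hours at 37 C on p53RE-bla cells (4,000/well). Cytotoxicity measured by CellTiter-Glo luminescence, 30 min at room temperature.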

[6] = p53 small molecule agonists, cell-based qHTS assay with rat liver microsomes: qHTS cell viability counter screen (AID 1963580); also: nearly all actives have a fitted effect of over 45% in size
Outline: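 Cytotoxicity counter screen: intracellular ATP read by CellTiter-Glo luminescence in the p53 reporter wells. HCT-116 p53RE-bla cells were treated for 16 h at 37 C alongside rat liver microsomes and NADPH, each 0.5 mg/mL final.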

[7] = p53 small molecule agonists, cell-based qHTS assay (AID 1963582; active = well fitted activation curve with a large enough effect in the signal ratio in the repeat runs, not every such curve was filed as active; the % refers to the signal ratio)
Outline: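 Fluorescence intensity read-out of a beta-lactamase reporter under a p53 response element. Cells were exposed to DMSO-dissolved compounds for 16 h at 37 C, then developed with FRET substrate for 2 h at RT.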

[8] = molecular target: 5-hydroxytryptamine receptor 2A (Homo sapiens) (UniProt P28223); assay: 5-hydroxytryptamine receptor 2A (HTR2A) small molecule agonists, cell-based qHTS assay (AID 1963587); also: nearly all actives have a fitted effect of over 30% in size; also: potency is read from the fitted curve at half-maximal effect
Outline: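 Kinetic calcium-flux fluorescence (2 min, 1 sec intervals) after compound addition in agonist mode. HTR2A-CHO cells were cultured 18 h, then dye-loaded 1 h at 37 C.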

[9] = molecular target: Muscarinic acetylcholine receptor M1 (Homo sapiens) (UniProt P11229); assay: Cholinergic receptor muscarinic 1 (CHRM1) small molecule antagonists, cell-based qHTS assay (AID 1963588); also: nearly all actives have a fitted effect of over 40% in size
Outline: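 Compounds were tested at 15 concentrations in three independent runs. Dye-loaded CHRM1-CHO cells were exposed 5 min at room temperature before stimulation by acetylcholine added at 50nM. Intracellular calcium was read kinetically on FDSS for 3 min.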

[10] = molecular target: Muscarinic acetylcholine receptor M1 (Homo sapiens) (UniProt P11229); assay: Cholinergic receptor muscarinic 1 (CHRM1) small molecule agonists, cell-based qHTS assay (AID 1963589); also: nearly all actives have a fitted effect of over 35% in size
Outline: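 Calcium flux read-out: kinetic fluorescence at 1 sec intervals after pin-tool compound addition to dye-loaded CHRM1-CHO cells (human M1). Agonist mode; 15 concentrations tested in triplicate independent runs.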

[11] = cAMP Responsive Elements (CRE) small molecule agonists, cell-based qHTS assay (AID 1963590)
Outline: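 Beta-lactamase reporter readout: LiveBLAzer B/G FRET substrate, 2 h at room temperature, added after 3 h compound treatment of CRE-bla HEK 293T cells at 37 C/5% CO2.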

[12] = cAMP Responsive Elements (CRE) small molecule antagonists, cell-based qHTS assay (AID 1963591; active = well fitted inhibition curve with a large enough effect in the signal ratio in the repeat runs, not every such curve was filed as active; the % refers to the signal ratio; also: potency is read from the fitted curve at half-maximal effect)
Outline: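 HEK293T CRE-bla; 18 h preincubation; compound pin-transfer; NKH477 0.25 uM final, 3 h, 37 C; LiveBLAzer FRET substrate 2 h RT.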

[13] = molecular target: Beta-2 adrenergic receptor (Homo sapiens) (UniProt P07550); assay: Adrenergic beta2 receptor (ADRB2) small molecule antagonists, cell-based qHTS assay (AID 1963592); also: series mostly up to about 92 µM; nearly all actives have a fitted effect of over 50% in size
Outline: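 Assay format: CHO-ADRB2 cells, 18-20hr seeding at 37C/5% CO2, then compound plus 1nM isoproterenol agonist mix for 0.5hr RT. Homogeneous time-resolved fluorescence cAMP detection after 1hr, expressed as 665/615 nm ratio.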

[14] = molecular target: D(2) dopamine receptor (Homo sapiens) (UniProt P14416); assay: Dopamine D2 receptor (DRD2) small molecule agonists, cell-based qHTS assay (AID 1963594); also: nearly all actives have a fitted effect of over 35% in size
Outline: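 cAMP accumulation in DRD2-HEK293 cells measured by HTRF after 1 h detection; compounds added 10 min before NKH477 (200nM […]) forskolin-analogue stimulation, 30 min at room temperature, with Ro20-1724 present at 0.1 mM final.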

[15] = molecular target: D(2) dopamine receptor (Homo sapiens) (UniProt P14416); assay: Dopamine D2 receptor (DRD2) small molecule antagonists, cell-based qHTS assay (AID 1963595; active = well fitted inhibition curve with a large enough effect in the signal ratio in the repeat runs, with a control signal flat; the % refers to the signal ratio)
Outline: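 HEK293 cells stably expressing DRD2 were preincubated with 0.1 mM Ro20-1724, then with compound for 10 min at room temperature. Cells were stimulated with 200 nM NKH477 plus 12 nM quinpirole for 30 min, and cAMP was read by HTRF.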

[16] = p53 small molecule agonists, cell-based qHTS assay with rat liver microsomes (AID 1963578)
Outline: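 Metabolic activation by rat liver microsomes and NADPH, each 0.5 mg/mL final, added right after compounds to p53RE-bla reporter cells (4,000/well, plated 5 h earlier). 16 h at 37 C, then LiveBLAzer substrate for 2 h at room temperature in the dark; fluorescence read-out.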

[17] = p53 small molecule agonists, cell-based qHTS assay: qHTS cell viability counter screen (AID 1963581); also: nearly all actives have a fitted effect of over 45% in size; also: potency is read from the fitted curve at half-maximal effect
Outline: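 Cytotoxicity read-out: ATP-based luminescence (CellTiter-Glo, 30 min RT) measured in the same wells as the p53 reporter assay, HCT-116 p53RE-bla cells, 16 h compound exposure at 37 C.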

[18] = molecular target: 5-hydroxytryptamine receptor 2A (Homo sapiens) (UniProt P28223); assay: 5-hydroxytryptamine receptor 2A (HTR2A) small molecule antagonists, cell-based qHTS assay (AID 1963586); also: nearly all actives have a fitted effect of over 45% in size; also: potency is read from the fitted curve at half-maximal effect
Outline: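 CHO cells stably expressing human HTR2A were plated for 18 h at 37 C, then loaded with calcium dye for 1 h. Compounds were preincubated 5 min at room temperature before DOI (4 nM solution) was added. Kinetic fluorescence was read for 3 min.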

[19] = molecular target: Beta-2 adrenergic receptor (Homo sapiens) (UniProt P07550); assay: Adrenergic beta2 receptor (ADRB2) small molecule agonists, cell-based qHTS assay (AID 1963593);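 also: CHO cells stably overexpressing human ADRB2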
Outline: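 CHO cells stably over-expressing ADRB2 were plated overnight at 37C, then dosed with compounds plus a stimulation mix containing 100uM IBMX and 25uM Ro-20-1724 for 0.5hr at room temperature. cAMP was measured by HTRF competition, 1hr.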

Beta-2 adrenergic receptor (Homo sapiens), sequence (P07550 whole entry, looked up): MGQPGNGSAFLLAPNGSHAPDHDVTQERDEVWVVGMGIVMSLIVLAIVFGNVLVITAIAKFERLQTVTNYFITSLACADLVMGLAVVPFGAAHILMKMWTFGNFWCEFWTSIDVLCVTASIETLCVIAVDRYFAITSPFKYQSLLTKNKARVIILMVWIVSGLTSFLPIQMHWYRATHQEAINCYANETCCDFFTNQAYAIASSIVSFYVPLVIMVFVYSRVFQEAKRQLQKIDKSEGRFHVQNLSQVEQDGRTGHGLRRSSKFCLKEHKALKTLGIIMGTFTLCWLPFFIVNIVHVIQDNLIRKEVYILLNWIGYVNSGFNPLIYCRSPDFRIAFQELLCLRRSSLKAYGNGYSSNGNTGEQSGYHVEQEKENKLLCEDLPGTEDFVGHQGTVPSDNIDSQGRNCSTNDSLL
Muscarinic acetylcholine receptor M1 (Homo sapiens), sequence (P11229 whole entry, looked up): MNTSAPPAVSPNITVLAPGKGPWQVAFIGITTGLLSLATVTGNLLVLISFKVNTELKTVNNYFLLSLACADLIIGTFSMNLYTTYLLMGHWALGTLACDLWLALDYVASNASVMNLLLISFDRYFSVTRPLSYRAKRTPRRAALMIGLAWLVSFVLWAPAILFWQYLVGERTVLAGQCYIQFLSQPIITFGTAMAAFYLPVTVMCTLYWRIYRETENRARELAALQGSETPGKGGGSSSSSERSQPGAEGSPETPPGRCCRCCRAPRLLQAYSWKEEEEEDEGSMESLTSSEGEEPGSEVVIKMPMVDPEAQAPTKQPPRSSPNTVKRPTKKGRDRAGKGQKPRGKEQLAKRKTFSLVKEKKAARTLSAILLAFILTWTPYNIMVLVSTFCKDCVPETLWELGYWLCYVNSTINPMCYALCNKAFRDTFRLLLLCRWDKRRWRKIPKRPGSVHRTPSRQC
KiSS-1 receptor (Homo sapiens), sequence (Q969F8 whole entry, looked up): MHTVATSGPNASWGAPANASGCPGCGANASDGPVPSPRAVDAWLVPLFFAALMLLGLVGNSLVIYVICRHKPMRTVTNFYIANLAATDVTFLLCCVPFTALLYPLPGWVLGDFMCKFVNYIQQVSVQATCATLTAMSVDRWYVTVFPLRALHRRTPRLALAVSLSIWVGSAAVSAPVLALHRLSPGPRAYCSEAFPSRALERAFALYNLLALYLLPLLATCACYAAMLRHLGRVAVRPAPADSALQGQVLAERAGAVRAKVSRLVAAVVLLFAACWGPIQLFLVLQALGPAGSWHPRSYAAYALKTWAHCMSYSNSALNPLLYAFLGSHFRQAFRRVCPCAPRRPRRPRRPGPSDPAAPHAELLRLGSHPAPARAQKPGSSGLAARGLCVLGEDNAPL
Gonadotropin-releasing hormone receptor (Homo sapiens), sequence (P30968 whole entry, looked up): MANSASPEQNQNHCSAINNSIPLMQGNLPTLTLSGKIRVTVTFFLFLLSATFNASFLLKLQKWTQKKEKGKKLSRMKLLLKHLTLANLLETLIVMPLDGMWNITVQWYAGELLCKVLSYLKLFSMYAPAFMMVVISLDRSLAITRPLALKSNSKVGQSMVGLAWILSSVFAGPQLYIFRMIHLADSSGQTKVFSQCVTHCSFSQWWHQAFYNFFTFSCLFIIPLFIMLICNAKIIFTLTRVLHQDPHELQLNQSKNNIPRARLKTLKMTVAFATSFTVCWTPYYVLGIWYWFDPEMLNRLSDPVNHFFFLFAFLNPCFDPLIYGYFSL
5-hydroxytryptamine receptor 2A (Homo sapiens), sequence (P28223 whole entry, looked up): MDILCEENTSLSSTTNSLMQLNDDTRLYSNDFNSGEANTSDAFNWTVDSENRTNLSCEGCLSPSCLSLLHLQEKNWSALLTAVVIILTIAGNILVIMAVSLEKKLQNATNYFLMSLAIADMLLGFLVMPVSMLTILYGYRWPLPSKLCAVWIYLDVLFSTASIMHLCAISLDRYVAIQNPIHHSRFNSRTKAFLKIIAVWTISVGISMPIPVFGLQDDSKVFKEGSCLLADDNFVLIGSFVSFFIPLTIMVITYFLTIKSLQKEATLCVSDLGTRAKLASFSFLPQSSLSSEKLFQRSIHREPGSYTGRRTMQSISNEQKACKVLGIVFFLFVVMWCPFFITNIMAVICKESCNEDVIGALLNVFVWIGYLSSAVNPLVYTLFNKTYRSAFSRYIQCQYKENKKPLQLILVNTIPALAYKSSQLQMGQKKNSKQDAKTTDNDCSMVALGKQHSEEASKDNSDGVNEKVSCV
D(2) dopamine receptor (Homo sapiens), sequence (P14416 whole entry, looked up): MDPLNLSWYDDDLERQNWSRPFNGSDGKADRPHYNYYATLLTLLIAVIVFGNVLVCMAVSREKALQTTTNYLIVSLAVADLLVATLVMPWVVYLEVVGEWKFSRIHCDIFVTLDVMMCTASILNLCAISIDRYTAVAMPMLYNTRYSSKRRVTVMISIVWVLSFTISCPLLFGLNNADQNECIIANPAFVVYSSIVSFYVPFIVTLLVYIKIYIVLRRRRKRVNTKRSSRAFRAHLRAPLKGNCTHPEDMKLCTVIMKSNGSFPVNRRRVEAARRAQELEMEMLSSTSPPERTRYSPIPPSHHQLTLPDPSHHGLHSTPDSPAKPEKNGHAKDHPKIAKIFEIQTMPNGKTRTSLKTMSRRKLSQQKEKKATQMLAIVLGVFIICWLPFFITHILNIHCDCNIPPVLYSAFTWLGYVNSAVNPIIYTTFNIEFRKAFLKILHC

SMILES	Potency [1]	outcome [2]	outcome [3]	Potency [4]	Potency [5]	Potency [6]	Potency [7]	Potency [8]	Potency [9]	Potency [10]	Potency [11]	Potency [12]	Potency [13]	Potency [14]	Potency [15]	Potency [16]	Potency [17]	Potency [18]	Potency [19]
Oc1ccc2c(c1)OCO2	inactive	inactive	inactive	inactive	inactive	inactive	inactive	inactive	inactive	inactive	inactive	inactive	inactive	inactive	inactive	–	–	–	–
CCCCCCOC(=O)CCC	inactive	inactive	–	inactive	inactive	inactive	–	inactive	inactive	inactive	inactive	inactive	inactive	inactive	inactive	inactive	inactive	inactive	–
N=C1C=CC(=C(c2ccc(N)cc2)c2ccc(N)cc2)C=C1	inactive	inactive	inactive	inactive	inactive	–	–	inactive	inactive	–	–	–	–	–	–	–	inactive	8.4 µM (active)	–
C/C(=N/NC(=O)c1ccncc1)C(=O)O	inactive	inactive	–	inactive	inactive	inactive	inactive	inactive	inactive	inactive	inactive	–	inactive	inactive	inactive	inactive	inactive	inactive	–
O=C(O)Cc1ccc(-c2ccccc2)cc1	inactive	inactive	inactive	–	inactive	inactive	inactive	–	–	–	–	–	inactive	inactive	inactive	inactive	inactive	–	–
COc1c(N2CCNC(C)C2)c(F)cc2c(=O)c(C(=O)O)cn(C3CC3)c12 (configuration not stated)	–	inactive	inactive	inactive	inactive	inactive	inactive	–	–	–	inactive	inactive	inactive	inactive	inactive	inactive	inactive	–	–
CN1[C@@H]2CC[C@H]1CC(OC(=O)c1c[nH]c3ccccc13)C2 (some centres not stated)	inactive	inactive	–	inactive	–	inactive	–	–	–	–	inactive	inactive	–	inactive	inactive	inactive	–	–	–
Cc1cccc(N(C)C(=S)Oc2ccc3c(c2)CCC3)c1	inactive	inactive	inactive	–	inactive	inactive	–	inactive	inactive	inactive	inactive	inactive	inactive	inactive	–	inactive	inactive	1.3 µM (active)	inactive
COc1cc(-c2nc(NC(=O)c3cc4cc(C)cc(C)c4n3CC(=O)O)sc2CCC2CCCCC2)c(OC)cc1Cl	inactive	–	inactive	inactive	inactive	–	–	inactive	inactive	inactive	–	–	inactive	inactive	inactive	inactive	6.65 µM (active)	inactive	–
O=CCCc1ccccc1	inactive	inactive	inactive	–	inactive	inactive	–	inactive	inactive	inactive	–	inactive	inactive	inactive	inactive	–	–	inactive	–
CCCCN1CCCC[C@H]1C(=O)Nc1c(C)cccc1C	inactive	–	inactive	inactive	inactive	inactive	inactive	–	–	–	–	–	inactive	inactive	inactive	inactive	inactive	–	inactive
CC(C)(C)c1cc(CCC(=O)NN)cc(C(C)(C)C)c1O	inactive	inactive	inactive	inactive	inactive	inactive	–	inactive	inactive	inactive	–	inactive	inactive	inactive	–	–	inactive	inactive	–
CCC(CC)C(=O)O	inactive	–	inactive	inactive	inactive	inactive	inactive	inactive	–	inactive	inactive	inactive	inactive	–	inactive	inactive	inactive	inactive	–
CC1(C)S[C@@H]2[C@H](NC(=O)C(c3ccccc3)S(=O)(=O)O)C(=O)N2[C@H]1C(=O)O (some centres not stated)	inactive	inactive	inactive	inactive	inactive	inactive	inactive	inactive	–	inactive	inactive	–	inactive	inactive	inactive	–	inactive	inactive	inactive
CCOc1ccc([N+](=O)[O-])cc1	inactive	inactive	–	inactive	41.4 µM (active)	–	–	–	inactive	–	inactive	55.3 µM (active)	inactive	inactive	–	inactive	–	inactive	–
CC(C)=CCC/C(C)=C/CC/C(C)=C/CCC(=O)OC/C=C(\C)CCC=C(C)C	inactive	inactive	inactive	inactive	inactive	–	inactive	inactive	inactive	inactive	inactive	inactive	inactive	inactive	inactive	–	inactive	inactive	–
CCCC(C)C	–	inactive	inactive	inactive	–	–	–	inactive	inactive	inactive	inactive	inactive	inactive	inactive	inactive	inactive	inactive	inactive	–
Clc1cc(Cl)c(Cl)nc1Cl	inactive	–	inactive	inactive	inactive	inactive	inactive	24.6 µM (active)	inactive	inactive	inactive	inactive	inactive	inactive	inactive	inactive	inactive	–	–
CCCCCCC(CO)CCCC (configuration not stated)	inactive	–	inactive	inactive	inactive	–	inactive	inactive	inactive	inactive	inactive	inactive	inactive	inactive	inactive	inactive	inactive	inactive	inactive
Oc1cccc2cc3cccc(O)c3c(O)c12	inactive	–	inactive	inactive	inactive	–	inactive	inactive	inactive	inactive	inactive	–	inactive	inactive	inactive	inactive	inactive	inactive	–
